Results filed as inconclusive are left out. Some of the results follow. Where a call stands in place of a potency, no number is given. Active and inactive are the calls of the source. Unless noted, the call rests on the fitted dose curve.
Molecular target: Cytochrome P450 3A4 (Homo sapiens) (UniProt P08684)
Sequence (P08684 whole entry, looked up): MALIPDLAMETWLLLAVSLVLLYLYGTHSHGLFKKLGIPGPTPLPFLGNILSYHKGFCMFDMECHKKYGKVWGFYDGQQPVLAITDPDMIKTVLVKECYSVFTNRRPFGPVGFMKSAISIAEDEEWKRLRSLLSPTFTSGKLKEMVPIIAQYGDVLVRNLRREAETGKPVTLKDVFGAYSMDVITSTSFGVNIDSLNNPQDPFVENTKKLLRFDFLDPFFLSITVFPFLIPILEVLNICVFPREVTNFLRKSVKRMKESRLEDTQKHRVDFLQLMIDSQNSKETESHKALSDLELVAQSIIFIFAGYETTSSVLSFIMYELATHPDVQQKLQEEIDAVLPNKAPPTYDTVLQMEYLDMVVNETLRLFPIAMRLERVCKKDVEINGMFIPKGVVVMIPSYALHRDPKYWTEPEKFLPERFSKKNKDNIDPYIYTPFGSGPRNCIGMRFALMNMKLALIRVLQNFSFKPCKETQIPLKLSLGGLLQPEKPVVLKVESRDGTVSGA
Experiment: qHTS Assay for Activators of Cytochrome P450 3A4 (AID 885; active means well fitted curve in the direction sought with a large enough effect; an effect the other way counts as inactive or inconclusive; further: nearly all actives have a fitted effect of over 65% in size)
Details: recombinant CYP3A4, Luciferin-PPXE luminescence, 60 min; series mostly up to 57.1 µM
Outline: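 Human CYP3A4 dealkylates Luciferin-PPXE to luciferin, which luciferase detection converts to light. Substrate was at its KM (25uM), buffer 200mM KPO4, reaction 60 min at RT.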
In the case of `O=C1c2c(O)ccc([N+](=O)[O-])c2C(=O)c2c([N+](=O)[O-])ccc(O)c21`, the Potency is reported as “inactive”. With `C=CCn1c(=O)n(CC=C)c(=O)n(CC=C)c1=O` the Potency was “inactive”. For `Cc1ccc([N+](=O)[O-])cc1N`, the Potency was “inactive”. In the case of `c1ccc2c(c1)ccc1ncccc12`, the Potency is reported as “inactive”. With `Cc1ccc(N)cc1[N+](=O)[O-]` the Potency was “inactive”. In the case of `COc1ccc(C)cc1N`, the Potency is reported as “inactive”.

Molecular target: Peroxisome proliferator-activated receptor delta (Homo sapiens) (UniProt Q03181)
Sequence (Q03181 whole entry, looked up): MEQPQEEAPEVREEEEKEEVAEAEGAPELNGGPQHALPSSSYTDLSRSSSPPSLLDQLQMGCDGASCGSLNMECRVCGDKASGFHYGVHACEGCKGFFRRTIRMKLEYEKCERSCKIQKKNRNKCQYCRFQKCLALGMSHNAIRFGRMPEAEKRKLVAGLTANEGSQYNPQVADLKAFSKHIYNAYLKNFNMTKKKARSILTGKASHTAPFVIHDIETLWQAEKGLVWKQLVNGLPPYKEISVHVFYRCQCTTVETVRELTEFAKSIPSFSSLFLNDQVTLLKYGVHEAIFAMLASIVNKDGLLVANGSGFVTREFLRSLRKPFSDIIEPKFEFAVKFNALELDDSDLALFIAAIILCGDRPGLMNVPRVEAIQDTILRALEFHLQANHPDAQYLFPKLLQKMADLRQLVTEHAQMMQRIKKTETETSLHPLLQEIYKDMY
Experiment: qHTS assay for small molecule agonists of peroxisome proliferator-activated receptor delta signaling (AID 588534)
Details: HEK293T PPARdelta-UAS-bla, beta-lactamase ratio, 18 h; series mostly up to 76.7 µM
Outline: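 EC50 and efficacy values derive from Hill fits of a concentration series in a beta-lactamase reporter cell assay. Exposure is 18 hrs at 37 C, with CCF4 fluorescence as the readout.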
In the case of `Cc1ccccc1C`, the outcome is reported as “inactive”. In the case of `CC(CCl)OC(C)CCl` (stereo not given), the outcome is reported as “inactive”. In the case of `c1cnc2c(c1)ccc1cccnc12`, the outcome is reported as “inactive”. With `O=C1c2c(O)ccc([N+](=O)[O-])c2C(=O)c2c([N+](=O)[O-])ccc(O)c21` the outcome was “inactive”. With `CCOP(=O)(SC(C)CC)N1CCSC1=O` (stereo not given) the outcome was “inactive”. With `Cc1c(N)cccc1N` the outcome was “inactive”. For `C=CCCC`, the outcome was “inactive”. For `COc1ccc(N=[N+]([O-])c2ccc(OC)cc2)cc1`, the outcome was “inactive”. With `C=CCn1c(=O)n(CC=C)c(=O)n(CC=C)c1=O` the outcome was “inactive”. With `O=C(Nc1ccccc1)c1ccccc1O` the outcome was “inactive”. With `OCC(CBr)(CBr)CBr` the outcome was “inactive”. In the case of `c1ccc2c(c1)Oc1ccccc1S2`, the outcome is reported as “inactive”. With `O=NO` the outcome was “inactive”. For `Oc1cc(Cl)cc(Cl)c1Cl`, the outcome was “inactive”. For `Cc1ccc([N+](=O)[O-])cc1N`, the outcome was “inactive”. For `c1ccc2c(c1)ccc1ncccc12`, the outcome was “inactive”. With `NCCN` the outcome was “inactive”. In the case of `Cc1cccc(C)c1`, the outcome is reported as “inactive”. In the case of `Cc1ccc(N)c([N+](=O)[O-])c1`, the outcome is reported as “inactive”. For `[O-][N+](=Nc1ccccc1)c1ccccc1`, the outcome was “inactive”. In the case of `O=C1OC(=O)c2c(Br)c(Br)c(Br)c(Br)c21`, the outcome is reported as “inactive”. With `COS(C)(=O)=O` the outcome was “inactive”. For `Cc1ccc(N)cc1[N+](=O)[O-]`, the outcome was “inactive”. In the case of `COc1ccc(C)cc1N`, the outcome is reported as “inactive”. For `c1c[nH]cn1`, the outcome was “inactive”. For `Cc1ccccc1`, the outcome was “inactive”.

Molecular target: Peroxisome proliferator-activated receptor gamma (Homo sapiens) (UniProt P37231)
Sequence (P37231 whole entry, looked up): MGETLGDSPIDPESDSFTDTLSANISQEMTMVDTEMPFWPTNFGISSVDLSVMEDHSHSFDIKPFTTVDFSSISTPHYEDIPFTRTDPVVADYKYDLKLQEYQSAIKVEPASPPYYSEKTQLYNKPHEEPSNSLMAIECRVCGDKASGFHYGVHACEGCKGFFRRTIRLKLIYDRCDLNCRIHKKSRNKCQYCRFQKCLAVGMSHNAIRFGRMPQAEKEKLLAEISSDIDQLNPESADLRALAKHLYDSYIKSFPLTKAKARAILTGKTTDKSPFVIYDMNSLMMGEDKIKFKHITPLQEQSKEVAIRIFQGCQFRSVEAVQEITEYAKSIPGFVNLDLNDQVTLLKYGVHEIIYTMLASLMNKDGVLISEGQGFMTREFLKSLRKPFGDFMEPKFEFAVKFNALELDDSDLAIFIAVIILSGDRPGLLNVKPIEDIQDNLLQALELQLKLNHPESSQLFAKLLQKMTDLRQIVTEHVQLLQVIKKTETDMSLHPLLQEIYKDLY
Experiment: qHTS assay for small molecule antagonists of peroxisome proliferator-activated receptor gamma signaling (AID 588537; active means well fitted inhibition curve with a large enough effect in the signal ratio, with a control signal flat, not every such curve was filed as active; the % refers to the signal ratio; further: potency means the concentration at half of the fitted maximal effect)
Details: HEK293 PPARg-UAS-bla, beta-lactamase ratio, antagonist mode; series mostly up to 76.8 µM
Outline: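 Cell-based beta-lactamase assay; GW9662 served as the antagonist control. Stimulation used rosiglitazone, final 50 nM, 16 h, 37 C.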
For `Cc1ccccc1C`, the Potency was “inactive”. With `CCOP(=O)(SC(C)CC)N1CCSC1=O` (stereo not given) the Potency was “inactive”. For `CON=C(C(=O)OC)c1ccccc1CO/N=C(\C)c1cccc(C(F)(F)F)c1`, the Potency was 35.5 µM (active). In the case of `CC(C)NC(=O)N1CC(=O)N(c2cc(Cl)cc(Cl)c2)C1=O`, the Potency is reported as 44.7 µM (active). With `CCOCn1c(-c2ccc(Cl)cc2)c(C#N)c(Br)c1C(F)(F)F` the Potency was 39.8 µM (active).

Molecular target: Vitamin D3 receptor (Homo sapiens) (UniProt P11473)
Sequence (P11473 whole entry, looked up): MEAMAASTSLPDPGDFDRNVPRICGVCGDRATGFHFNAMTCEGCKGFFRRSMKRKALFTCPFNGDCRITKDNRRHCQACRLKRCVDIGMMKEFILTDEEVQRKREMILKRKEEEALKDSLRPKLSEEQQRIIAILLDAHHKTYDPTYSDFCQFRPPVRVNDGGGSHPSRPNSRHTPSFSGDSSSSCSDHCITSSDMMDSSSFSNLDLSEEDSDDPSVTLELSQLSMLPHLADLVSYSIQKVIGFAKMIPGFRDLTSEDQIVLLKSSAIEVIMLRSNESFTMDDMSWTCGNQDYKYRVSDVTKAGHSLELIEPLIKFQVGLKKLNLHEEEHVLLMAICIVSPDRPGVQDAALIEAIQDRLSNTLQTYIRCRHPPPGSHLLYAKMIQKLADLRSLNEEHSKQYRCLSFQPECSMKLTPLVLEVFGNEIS
Experiment: qHTS assay for small molecule antagonists of vitamin D receptor signaling (AID 588541);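 further: receptor activated by calcitriol during compound treatment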
Details: HEK293T VDR-UAS-bla, beta-lactamase ratio, antagonist mode; series mostly up to 76.7 µM
Outline: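 Antagonist-mode beta-lactamase reporter assay: HEK293T VDR-UAS-bla cells were exposed to titrated compound alongside 1-alpha,25-dihydroxyvitamin D3 at 3 nM final for 16 h. Values were normalized to the 50 nM agonist control and DMSO basal, with IC50 and efficacy from Hill equation fits.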
With `S=C([S-])NCCNC(=S)[S-].S=C([S-])NCCNC(=S)[S-].[Mn+2].[Zn+2]` the Potency was “inactive”. For `S=C(S)NCCNC(=S)S`, the Potency was “inactive”. With `ClC1=C(Cl)[C@]2(Cl)[C@H]3[C@H]([C@@H]4C=C[C@H]3C4)[C@]1(Cl)C2(Cl)Cl` the Potency was “inactive”.

Molecular target: Vitamin D3 receptor (Homo sapiens) (UniProt P11473)
Experiment: qHTS assay for small molecule agonists of vitamin D receptor signaling (AID 588543)
Details: HEK293T VDR-UAS-bla, beta-lactamase ratio, 16 h; series mostly up to 76.8 µM
Outline: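 β-lactamase reporter, VDR-UAS-bla HEK293T, agonist mode. Cells plated 5 h at 37 °C, compound titration 16 h at 37 °C, CCF4 dye 2 h RT, ratio 460/530 nm. Hill fit → EC50, efficacy vs 50 nM 1α,25-(OH)2D3.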
In the case of `CCOP(=O)(SC(C)CC)N1CCSC1=O` (stereo not given), the outcome is reported as “inactive”. With `O=C1C(Cl)=C(Cl)C(=O)c2ccccc21` the outcome was “inactive”. For `CON=C(C(=O)OC)c1ccccc1CO/N=C(\C)c1cccc(C(F)(F)F)c1`, the outcome was “inactive”. In the case of `ClC1=C(Cl)[C@]2(Cl)[C@H]3[C@H]([C@@H]4C=C[C@H]3C4)[C@]1(Cl)C2(Cl)Cl`, the outcome is reported as “inactive”.

System: not listed separately
Experiment: qHTS assay for small molecule agonists of retinoid X receptor alpha signaling (AID 588544)
Details: HEK293T RXRa-UAS-bla, beta-lactamase reporter, 18 h; 530 nm emission
With `S=C(S)NCCNC(=S)S` the max response was 9.28%. Work on `N#CC(Br)(Br)C(N)=O` yielded a max response of 6.67%. `CC(C)NC(=O)N1CC(=O)N(c2cc(Cl)cc(Cl)c2)C1=O` showed a max response of 21.2%.

Molecular target: Retinoic acid receptor RXR-alpha (Homo sapiens) (UniProt P19793)
Sequence (P19793 whole entry, looked up): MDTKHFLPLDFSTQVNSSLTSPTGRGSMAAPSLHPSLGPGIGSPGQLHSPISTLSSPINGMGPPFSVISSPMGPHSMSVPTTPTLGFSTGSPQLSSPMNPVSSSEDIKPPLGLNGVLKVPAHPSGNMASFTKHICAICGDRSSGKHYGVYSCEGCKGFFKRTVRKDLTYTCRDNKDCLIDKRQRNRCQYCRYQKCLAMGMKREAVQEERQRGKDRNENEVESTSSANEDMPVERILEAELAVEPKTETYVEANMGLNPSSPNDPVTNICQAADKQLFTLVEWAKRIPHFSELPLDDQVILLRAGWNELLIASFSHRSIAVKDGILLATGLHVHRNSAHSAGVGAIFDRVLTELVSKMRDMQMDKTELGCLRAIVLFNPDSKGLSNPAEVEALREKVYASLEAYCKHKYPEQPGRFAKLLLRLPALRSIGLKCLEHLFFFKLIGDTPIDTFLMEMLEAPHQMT
Experiment: as above
Details: HEK293T RXRa-UAS-bla, beta-lactamase reporter, 18 h; series mostly up to 76.7 µM
For `S=C(S)NCCNC(=S)S`, the Potency was “inactive”. For `N#CC(Br)(Br)C(N)=O`, the Potency was “inactive”. With `CC(C)NC(=O)N1CC(=O)N(c2cc(Cl)cc(Cl)c2)C1=O` the Potency was “inactive”.

Molecular target: Thyroid hormone receptor beta (Homo sapiens) (UniProt P10828)
Sequence (P10828 whole entry, looked up): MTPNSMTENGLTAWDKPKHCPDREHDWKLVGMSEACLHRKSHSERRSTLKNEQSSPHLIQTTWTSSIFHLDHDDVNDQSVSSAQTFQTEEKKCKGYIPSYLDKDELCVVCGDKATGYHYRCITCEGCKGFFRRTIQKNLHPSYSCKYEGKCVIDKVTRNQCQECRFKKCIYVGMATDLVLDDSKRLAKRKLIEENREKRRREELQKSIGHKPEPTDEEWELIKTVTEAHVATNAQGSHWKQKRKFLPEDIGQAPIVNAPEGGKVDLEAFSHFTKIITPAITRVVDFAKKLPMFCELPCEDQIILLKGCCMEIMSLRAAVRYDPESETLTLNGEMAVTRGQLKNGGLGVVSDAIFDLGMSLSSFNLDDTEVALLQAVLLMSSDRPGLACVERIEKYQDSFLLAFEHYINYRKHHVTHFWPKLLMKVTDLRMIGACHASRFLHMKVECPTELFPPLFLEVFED
Experiment: qHTS assay for small molecule agonists of thyroid hormone receptor beta signaling (AID 588545)
Details: TR-UAS-bla GripTite HEK 293, beta-lactamase ratio, agonist mode, 18 h; series mostly up to 76.7 µM
Outline: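 Efficacy and EC50 values derive from Hill fits of qHTS titration data, normalized to 10 nM T3 and DMSO-only wells. HEK 293 reporter cells were stimulated for 18 hrs at 37 C, with beta-lactamase activity measured by CCF4 fluorescence.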
For `CON=C(C(=O)OC)c1ccccc1CO/N=C(\C)c1cccc(C(F)(F)F)c1`, the Potency was “inactive”. In the case of `CC(C)NC(=O)N1CC(=O)N(c2cc(Cl)cc(Cl)c2)C1=O`, the Potency is reported as “inactive”. In the case of `CCOCn1c(-c2ccc(Cl)cc2)c(C#N)c(Br)c1C(F)(F)F`, the Potency is reported as “inactive”.

System: not listed separately
Experiment: qHTS assay for small molecule antagonists of retinoid X receptor alpha signaling (AID 588546);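 further: cells stimulated with 9-cis-retinoic acid as agonist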
Details: HEK293T RXRa-UAS-bla, beta-lactamase ratio, antagonist mode; measured here: W530 green channel, cytotoxicity proxy
Outline: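 Beta-lactamase reporter inhibition, read as CCF4 fluorescence ratio (ex 405, em 460/530 nm) after 2 h at RT. HEK293T UAS-bla cells, 2500/well, were stimulated with 9-cis-RA at 500 or 100 nM final alongside test compound for 18 h at 37 C.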
`CCOP(=O)(SC(C)CC)N1CCSC1=O` (stereo not given) gave a max response of -8.5%. Work on `CC(C)NC(=O)N1CC(=O)N(c2cc(Cl)cc(Cl)c2)C1=O` yielded a max response of 11.6%. `CCOCn1c(-c2ccc(Cl)cc2)c(C#N)c(Br)c1C(F)(F)F` showed a max response of 0.12%.

Molecular target: Voltage-gated inwardly rectifying potassium channel KCNH2 (Homo sapiens) (UniProt Q12809)
Sequence (Q12809 whole entry, looked up): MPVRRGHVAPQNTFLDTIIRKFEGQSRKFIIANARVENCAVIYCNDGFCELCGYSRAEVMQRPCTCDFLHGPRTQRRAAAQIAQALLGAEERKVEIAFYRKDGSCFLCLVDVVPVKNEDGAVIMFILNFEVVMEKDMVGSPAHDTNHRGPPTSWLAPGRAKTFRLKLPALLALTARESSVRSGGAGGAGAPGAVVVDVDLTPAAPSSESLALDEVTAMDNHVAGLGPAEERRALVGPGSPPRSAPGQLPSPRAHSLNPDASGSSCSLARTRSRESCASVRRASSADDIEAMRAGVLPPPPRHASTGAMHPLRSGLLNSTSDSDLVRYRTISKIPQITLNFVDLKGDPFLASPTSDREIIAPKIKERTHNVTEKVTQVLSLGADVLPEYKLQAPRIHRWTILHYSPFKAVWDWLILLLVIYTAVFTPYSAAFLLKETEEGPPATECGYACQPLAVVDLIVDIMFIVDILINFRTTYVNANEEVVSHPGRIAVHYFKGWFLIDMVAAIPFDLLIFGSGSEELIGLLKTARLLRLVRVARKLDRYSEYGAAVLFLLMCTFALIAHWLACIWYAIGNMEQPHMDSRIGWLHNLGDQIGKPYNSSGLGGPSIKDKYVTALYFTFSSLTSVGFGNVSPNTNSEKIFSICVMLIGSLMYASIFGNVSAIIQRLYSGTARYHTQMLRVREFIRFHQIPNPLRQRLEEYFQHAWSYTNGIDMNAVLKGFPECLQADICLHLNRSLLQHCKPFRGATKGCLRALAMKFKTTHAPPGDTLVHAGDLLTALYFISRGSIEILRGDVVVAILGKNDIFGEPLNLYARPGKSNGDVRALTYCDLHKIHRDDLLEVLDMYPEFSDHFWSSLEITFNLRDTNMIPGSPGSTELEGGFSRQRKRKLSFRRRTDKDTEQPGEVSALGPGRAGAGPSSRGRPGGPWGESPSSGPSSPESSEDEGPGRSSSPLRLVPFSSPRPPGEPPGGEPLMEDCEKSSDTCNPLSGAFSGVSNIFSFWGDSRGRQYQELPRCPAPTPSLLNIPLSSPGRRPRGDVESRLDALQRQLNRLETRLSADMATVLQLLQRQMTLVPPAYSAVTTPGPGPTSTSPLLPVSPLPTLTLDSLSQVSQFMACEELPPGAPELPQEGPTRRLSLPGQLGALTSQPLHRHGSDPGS
Experiment: qHTS Assay for Small Molecule Inhibitors of the Human hERG Channel Activity (AID 588834; active means well fitted curve in the direction sought with a large enough effect; an effect the other way counts as inactive or inconclusive;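 further: lower thallium flux fluorescence means stronger hERG block; nearly all actives have a fitted effect of over 50% in size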; further: potency means the concentration at half of the fitted maximal effect)
Details: U2OS BacMam hERG, FluxOR thallium flux fluorescence; series mostly up to 92.2 µM
Outline: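 Thallium-flux (FluxOR) read-out on FDSS: fluorescence read 10 s before and 2 min after stimulation buffer. hERG-BacMam-transduced U2OS cells, compound exposure about 10 min. AC50 by standard Hill equation.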
For `c1ccc2c(c1)Oc1ccccc1S2`, the Potency was 28.2 µM (active). For `NCCN`, the Potency was “inactive”. With `[O-][N+](=Nc1ccccc1)c1ccccc1` the Potency was “inactive”.

Molecular target: Vitamin D3 receptor (Homo sapiens) (UniProt P11473)
Experiment: qHTS for Inhibitors of the vitamin D receptor (VDR): Hit Validation in Primary Screen (AID 602199; active means well fitted curve in the direction sought with a large enough effect; an effect the other way counts as inactive or inconclusive; further: potency means the concentration at half of the fitted maximal effect)
Details: VDR-coactivator inhibition assay, qHTS confirmation
Outline: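 With 800 nM VDR and 5 uM LG19078 agonist present, compounds were incubated 2 h at ambient temperature with Alexa 647-labelled SRC2-3. Displacement was read as polarization at 620/688 nm.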
For `O=C(O)CCn1cc(C=C2C(=O)NC(=S)NC2=O)c(-c2cccc(Br)c2)n1`, the Potency was 6.7 µM (active). In the case of `O=C1NC(=O)N(c2ccccc2)C(=O)/C1=C/c1ccc([N+](=O)[O-])s1`, the Potency is reported as 26.7 µM (active). For `Cc1ccnc(-n2c(C)cc(/C=C3\C(=O)NC(=S)N(C)C3=O)c2C)c1`, the Potency was 29.9 µM (active).

System: not listed separately
Experiment: qHTS for Inhibitors of the vitamin D receptor (VDR): Hit Validation using a Texas Red Assay (AID 602201; active means well fitted curve in the direction sought with a large enough effect; an effect the other way counts as inactive or inconclusive; further: potency means the concentration at half of the fitted maximal effect)
Details: VDR coregulator binding, Texas Red fluorescence polarization; series mostly up to 57.1 µM
Outline: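 After a 2-hour room-temperature incubation, polarization of Texas-Red emission was read (Ex 595 nm/Em 615 nm). Final mix contained 7 nM Texas Red, 1.5 uM VDR-LBD and LG19078.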
In the case of `COC(=O)COc1ccc(/C=C2\C(=O)NC(=S)N(c3ccc(C)cc3)C2=O)cc1OC`, the Potency is reported as “inactive”. In the case of `CN1CCC(O)(c2cccs2)C(C(=O)c2cccs2)C1` (stereo not given), the Potency is reported as 28.2 µM (active). In the case of `O=C(O)CCn1cc(C=C2C(=O)NC(=S)NC2=O)c(-c2cccc(Br)c2)n1`, the Potency is reported as “inactive”. With `O=C1NC(=O)N(c2ccccc2)C(=O)/C1=C/c1ccc([N+](=O)[O-])s1` the Potency was “inactive”. With `O=C(O)CCC(=O)NCCC1=c2ccccc2=N/C1=C\c1c(O)n(Cc2ccc(F)cc2)c(=S)[nH]c1=O` the Potency was “inactive”.

Molecular target: Vitamin D3 receptor (Homo sapiens) (UniProt P11473)
Experiment: qHTS for Inhibitors of the vitamin D receptor (VDR): Hit Validation using a Beta-Lactamase Assay (AID 602202; active means well fitted curve in the direction sought with a large enough effect; an effect the other way counts as inactive or inconclusive)
Details: VDR beta-lactamase reporter cells, FRET ratio; series mostly up to 46.1 µM
Outline: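 Beta-lactamase reporter read-out (447 nm emission of cleaved FRET substrate, 2 h) after 18 h compound exposure of HEK293 cells carrying a VDR-GAL4 fusion and UAS reporter, stimulated with LG190178.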
In the case of `O=C(O)CCn1cc(C=C2C(=O)NC(=S)NC2=O)c(-c2cccc(Br)c2)n1`, the outcome is reported as “inactive”. In the case of `O=C1NC(=O)N(c2ccccc2)C(=O)/C1=C/c1ccc([N+](=O)[O-])s1`, the outcome is reported as “inactive”. With `Cc1ccnc(-n2c(C)cc(/C=C3\C(=O)NC(=S)N(C)C3=O)c2C)c1` the outcome was “inactive”.
